Screening data (PubChem BioAssay)
KDM5B inhibitor: Primary screen for KDM5B Histone Demethylases FDH-coupled qHTS. Lysine-specific demethylase 5B (Homo sapiens), Q9UGL1. KDM5B demethylase, FDH-coupled NADH fluorescence (FDH is formaldehyde dehydrogenase). Potency, µM (top dose mostly 57.7 µM), most hits filed as inhibitors. hit rate 2.6% among 220,000; active means well fitted inhibition curve with a large enough effect; further: 0% is about no effect; nearly all actives have a fitted effect of over 70% in size
Target sequence (Q9UGL1 whole entry, looked up): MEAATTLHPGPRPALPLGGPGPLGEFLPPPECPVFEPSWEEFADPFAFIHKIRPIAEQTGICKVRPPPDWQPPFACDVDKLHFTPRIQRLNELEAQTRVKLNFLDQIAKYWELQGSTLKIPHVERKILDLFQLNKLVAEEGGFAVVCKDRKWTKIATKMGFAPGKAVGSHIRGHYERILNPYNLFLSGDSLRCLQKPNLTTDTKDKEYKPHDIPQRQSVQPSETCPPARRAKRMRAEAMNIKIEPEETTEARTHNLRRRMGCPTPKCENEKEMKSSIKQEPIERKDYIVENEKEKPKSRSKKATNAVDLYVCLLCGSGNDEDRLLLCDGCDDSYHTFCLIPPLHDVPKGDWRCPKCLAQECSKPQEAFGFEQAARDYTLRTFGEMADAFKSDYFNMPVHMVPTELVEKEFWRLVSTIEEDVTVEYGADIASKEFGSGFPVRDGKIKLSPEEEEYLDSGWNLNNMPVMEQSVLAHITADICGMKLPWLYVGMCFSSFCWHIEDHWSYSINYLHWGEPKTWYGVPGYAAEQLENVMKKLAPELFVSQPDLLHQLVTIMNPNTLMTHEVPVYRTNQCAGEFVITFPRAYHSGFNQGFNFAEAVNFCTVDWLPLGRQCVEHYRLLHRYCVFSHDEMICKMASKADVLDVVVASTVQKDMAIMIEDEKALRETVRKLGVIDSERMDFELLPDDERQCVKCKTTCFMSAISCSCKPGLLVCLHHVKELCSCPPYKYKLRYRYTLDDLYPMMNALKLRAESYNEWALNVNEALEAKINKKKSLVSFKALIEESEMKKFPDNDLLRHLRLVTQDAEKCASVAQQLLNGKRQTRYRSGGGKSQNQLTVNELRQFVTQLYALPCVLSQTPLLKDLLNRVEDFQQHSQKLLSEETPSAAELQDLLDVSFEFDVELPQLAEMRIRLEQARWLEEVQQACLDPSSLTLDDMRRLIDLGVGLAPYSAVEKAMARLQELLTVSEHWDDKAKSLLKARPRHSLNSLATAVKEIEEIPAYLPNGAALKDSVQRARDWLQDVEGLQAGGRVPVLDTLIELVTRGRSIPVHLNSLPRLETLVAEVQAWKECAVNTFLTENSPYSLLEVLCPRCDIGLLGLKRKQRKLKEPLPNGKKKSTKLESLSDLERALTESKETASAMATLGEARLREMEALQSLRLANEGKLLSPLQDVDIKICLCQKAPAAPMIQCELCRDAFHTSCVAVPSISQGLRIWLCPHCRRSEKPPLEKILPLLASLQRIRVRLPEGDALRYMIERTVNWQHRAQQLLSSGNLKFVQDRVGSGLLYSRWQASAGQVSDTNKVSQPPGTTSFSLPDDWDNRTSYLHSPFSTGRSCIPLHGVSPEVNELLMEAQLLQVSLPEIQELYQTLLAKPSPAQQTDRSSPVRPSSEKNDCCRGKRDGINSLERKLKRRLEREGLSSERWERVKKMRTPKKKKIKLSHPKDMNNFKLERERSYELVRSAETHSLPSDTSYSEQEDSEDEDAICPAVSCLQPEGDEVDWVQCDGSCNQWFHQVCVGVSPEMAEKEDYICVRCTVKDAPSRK
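KDM5BΔAP (200 nM final) in 50 mM HEPES pH 7.5, 0.01% Tween-20 was preincubated 10 min at RT with compound over a concentration range. Substrate mix (H3K4me3 12.5 µM, α-KG 25 µM, Fe²⁺, ascorbate, NAD⁺, FDH) was added, and NADH fluorescence change over 30 min gave dose-response curves.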
* hit, by the source's call; i = inactive. This is one part of a sample in which hits are shown more often than they occur. Potency means the concentration at half of the fitted maximal effect.

SMILES | KDM5B inhibitor
Cc1cc(C)c(CNC(=O)c2nc(-c3cccnc3)cc3[nH]ccc23)c(=O)[nH]1 | i
COC(=O)c1ccc([C@H]2[C@@H](C(=O)O)c3ccccc3C(=O)N2Cc2ccc(F)cc2)cc1 | i
CCCS(=O)(=O)Nc1ccc2n(c1=O)C[C@H]1C[C@@H]2CN(C(=O)c2ccc(-c3ccccc3)cc2)C1 | 20µM*
Cc1nnc2ccc(-c3cccc(NC(=O)c4ccc(Br)o4)c3)nn12 | i
O=C(c1cnn2ncccc12)N1CCOCC1 | i
Cc1ccc(CNC(=O)c2ccc3c(c2)CN(Cc2ccc(O)c(F)c2)CCO3)cc1 | i
COc1ccc(CC(=O)Nc2ccc(=O)n3c2[C@@H]2C[C@@H](CN(C(=O)c4ccc(OC)cc4)C2)C3)cc1 | i
COc1cc(F)ccc1-c1nccc2c(=O)cc(N(C)C3CCOCC3)oc12 | 39.8µM*
Cc1cc(CNC(=O)CCc2ncc(-c3ccccc3)o2)ccc1F | i
COC(=O)c1ccc2c(=O)[nH]c(CN(C)CC(=O)Nc3cccc(F)c3)nc2c1 | i
CC1(CCCCN2CCOCC2)COc2ccc(C(=O)NCc3cccc(F)c3)cc2N1 (centres undefined) | 28.2µM*
Cc1ccc(-c2cnc(CCC(=O)N(C)C(C)c3ccc(S(N)(=O)=O)cc3)o2)cc1C (centres undefined) | i
CC(C)CC(=O)Nc1ccc(C(=O)Nc2ccc(CCC(=O)O)cc2)cc1 | i
CC(C)C(N)c1ccc2c(c1)OCCCO2 (centres undefined) | i
O=S(=O)(Cc1ccc(F)cc1)Nc1nc2c(s1)CCCC2 | i
C[C@@H]1CN(C2CCN(Cc3cnn(C)c3C3CC3)CC2)C[C@H](C)O1 | i
O=C(O)CNC(=O)Cn1ccc2cc(OCc3ccccc3)ccc21 | i
CN1CC(=O)N(C2CCCNC2)Cc2c1ncnc2N(C)Cc1ccc(F)cc1 (centres undefined) | 22.4µM*
CN(c1ccccc1)c1cc(=O)c2ccnc(N3CCOCC3)c2o1 | i
CC(=O)Nc1ccc(-c2csc(-c3ccccc3C)n2)cc1 | i
CCOc1ccc(CNCc2c(C(=O)O)c(C)n(Cc3ccccc3Cl)c2C)cc1 | i
CC(NC(=O)C1CCCCC1)C1CCCO1 (centres undefined) | i
N#Cc1cccc(C(=O)NCC(=O)N2CCCCCCNC(=O)CC2c2ccccc2)c1 (centres undefined) | i
CN(Cc1ccc(C(C)(C)C)cc1)C(=O)C1CCN(C(=O)c2ccc(C(F)(F)F)cc2)CC1 | i
CCOC(=O)c1[nH]c(C)c(CCC(=O)Nc2ccc(OC)c(OC)c2)c1C | i
SMILES | KDM5B inhibitor
Cc1cc(C)c(NC(=O)CSc2ncc(CO)n2CC(=O)NC2CC2)c(C)c1 | i
Cc1cc(C)c(NC(=O)CNC(=O)c2cc3cc(Cl)ccc3nc2C)c(C)c1 | i
Cc1[nH]c2ccc(C(=O)OCC(=O)NC3CC3)cc2c1C | i
Cc1noc(-c2ccc3c(c2)OCO3)c1C(=O)NCCCCc1ccccc1 | 28.2µM*
O=C(Cn1c(SCC(=O)Nc2ccc(F)cc2)nc2ccccc21)NCc1ccc(Cl)cc1 | i
CCN1CCN(CC(=O)c2c(C)[nH]c3cc(C)ccc23)CC1 | i
CSCc1ccc(C(=O)NCc2ccccc2)o1 | i
CCN(Cc1ccc(OC)c(OC)c1)C(=O)c1cc2ccccc2oc1=O | i
Cc1ccc(-c2nnn3c2nc(NCCc2ccc(Cl)cc2)c2ccccc23)cc1 | i
Cc1ccc2oc(C(=O)Nc3cccnc3)cc(=O)c2c1 | i
COc1cccc(C2C3=C(CC(C)(C)CC3=O)Nc3ccccc3N2C(=O)C(F)(F)F)c1OC (centres undefined) | i
CC(=O)c1nnn(-c2nc(N3CCCCC3)nc(N3CCOCC3)n2)c1C | i
O=C(c1nccc2ccccc12)N1CCC2(CC1)CC(CO)N(C(=O)c1ccccc1)C2 (centres undefined) | i
CNc1nc(-c2ccc(NS(C)(=O)=O)cc2)cs1 | i
CCCc1cc(NCCN(C)C)n2nc(C)c(-c3ccccc3)c2n1 | i
Cc1cc(CN2CCC3(CC2)CN(C2CCC2)CC3CO)n(C)n1 (centres undefined) | 17.8µM*
CC1CCCC(NC(=O)c2ccccc2SCC#N)C1 (centres undefined) | i
Cc1ccc(-c2ccc3nnc(CNC(=O)CNC(=O)c4ccccc4)n3n2)cc1 | 31.6µM*
Cc1cccc(C(=O)NCc2nnc3cc(-c4nc(C(C)C)no4)ccn23)c1 | 28.2µM*
O=C(CCc1c[nH]c2ccccc12)NCCC12CC3CC(CC(C3)C1)C2 | i
O=C(c1ccc(OCc2ccncc2)cc1)N1CCN(C2CCS(=O)(=O)C2)CC1 (centres undefined) | i
OCC1CN(c2ncccn2)CC12CCN(Cc1ccsc1)CC2 (centres undefined) | 31.6µM*
CCOC(=O)c1ccc(NC(=O)Cn2c(N(C)Cc3ccccc3)nc(C)cc2=O)cc1 | i
CCn1cc(CN2CCN(C(=O)c3ccco3)CC2)ccc1=O | i
Cc1noc(C)c1-c1cc2cc(CN(C)C)oc2c(NC(C)C)n1 | i
SMILES | KDM5B inhibitor
Cc1ccc(NS(=O)(=O)c2ccc(Cl)c(C(=O)O)c2)cc1Cl | i
CCN(CC)S(=O)(=O)c1ccc2[nH]c(=O)cc(C(=O)NC(C3CC3)C3CC3)c2c1 | i
OC1(CNc2cc(C(F)(F)F)nc(N3CCCC3)n2)CCCNCC1 (centres undefined) | 25.1µM*
Clc1ccc(Nc2nc(NCC3CCCO3)nc3c2cnn3-c2ccccc2)cc1 (centres undefined) | i
Cc1cc(F)ccc1NCc1ccccc1C#N | i
O=C(CCn1ncc(=O)c2ccccc21)N1CCCC1c1ccc2c(c1)OCCO2 (centres undefined) | i
Cc1ccc(-n2nc(-c3c(C)nc4scc(CC(=O)NCC(C)C)n4c3=O)cc2C)c(C)c1 | i
Cc1cc(F)ccc1S(=O)(=O)Nc1ccc(N2CCCC2)c(F)c1 | i
COc1ccc(Cl)cc1NC(=O)Cn1c(-c2ccc(F)cc2)nc(C)c(CCO)c1=O | i
Cc1noc(C)c1S(=O)(=O)N1CCc2nc3cc(-c4ccccc4)[nH]n3c(=O)c2C1 | 28.2µM*
Cc1cc(C)c(NC(=O)CN(C)C(=O)c2cc3cc(C)ccc3nc2C)c(C)c1 | i
O=C(N1CCCCC1)N1CCN(C2CCNCC2)C(=O)C1 | 89.1µM*
Cc1ccc(OCC(=O)Nc2ccc3c(c2)nc(CCn2nc(C)cc2C)n3C)cc1 | i
Cc1ccc(C)c(-c2cc(C(=O)O)c3cccc(C)c3n2)c1 | i
CCCCn1c(=O)n(CC(=O)Nc2cccc(F)c2)c(=O)c2c1ncn2Cc1ccco1 | i
c1cn(-c2ccc(-c3nc(C4CCOC4)no3)cc2)cn1 (centres undefined) | i
COc1cc(OC)cc(C(=O)Nc2c(NC3CCCCC3)c3ccccc3oc2=O)c1 | i
O=C(C(Sc1nc2ccccc2o1)c1ccccc1)N1CCCC1 (centres undefined) | i
CCOc1ccc(CC(=O)N2CCC3(CC2)N=C(c2ccc(C)cc2)NO3)cc1 | i
CC[C@@]1(O)CCN(c2nc(N)c3cc(OC)c(OC)cc3n2)C[C@H]1O | 31.6µM*
COc1ccc(-c2ccc3ncc(Nc4ccc(C(N)=O)cc4)n3n2)cn1 | i
Cc1cn2nc(C(=O)N3CCCCC3)cc2c(N(C)Cc2ccccc2)n1 | 31.6µM*
Cc1nnc(-c2cc(-c3cccc(CO)c3)ccn2)n1Cc1ccccc1 | i
